Source: PubChem
An excerpt weighted towards active compounds, which were near 2.5% of everything screened.
MARV entry inh: qHTS for inhibitors of binding or entry into cells for Marburg Virus. Marburg virus pseudotyped entry inhibition, cell reporter. Potency, µM (top dose mostly 37.8 µM), for the others: top-dose activity change, negative = inhibition, usual class: inhibitors. 300,000 compounds, 1.8% hits. AID 540276, 2011; calls by dose curve; tested in HEK293 cells
Vaccinia Venus: qHTS for Stage-Specific Inhibitors of Vaccinia Orthopoxvirus: Venus Reporter Primary qHTS; Vaccinia virus Venus reporter expression, fluorescence; Potency, µM (series often up to 36.5 µM), inactives show at the highest dose activity change, negative = inhibition, hits mostly inhibitors; 330,000 compounds, 0.46% hits; AID 720580, 2013; calls by dose curve; tested in A549 cells; also: nearly all actives have a fitted effect of over 30% in size
Lassa entry inh: qHTS for Inhibitors of binding or entry into cells for Lassa Virus. AID 540256, 2011. Lassa virus pseudotype entry inhibition, cell reporter. 300,000 compounds, 1.2% hits. Potency, µM (titrated, usually from 37.9 µM), for inactives: top-dose activity change, negative = inhibition, actives largely listed as inhibitors; calls by dose curve; tested in HEK293 cells; also: nearly all actives have a fitted effect of over 50% in size
Vaccinia mCherry: qHTS for Stage-Specific Inhibitors of Vaccinia Orthopoxvirus: mCherry Reporter Primary qHTS. Vaccinia virus mCherry reporter infection, fluorescence. Potency, µM (highest dose often 36.5 µM), without a hit: at the top dose activity change, negative = inhibition, most hits filed as inhibitors. 310,000 compounds, 0.63% hits; calls by dose curve; tested in A549 cells; also: nearly all actives have a fitted effect of over 35% in size
Active calls of the source: *; ! = not confirmed by another sample; [ ] = another dose, or the depositor's remark. % is scaled to controls: 0 for no effect and ±100 for the full control effect; potency is read from the fitted curve at half-maximal effect.

How did NC(CO)C(=O)NNCc1ccc(O)c(O)c1O (stereo not given) do in these assays?
MARV entry inh: 5.01µM*!; Vaccinia Venus: -19.5%; Lassa entry inh: inconclusive; Vaccinia mCherry: -5.4%

How did Cc1nc([N+](=O)[O-])c(Br)n1CC(=O)c1ccc(Br)cc1 do in these assays?
MARV entry inh: inconclusive; Lassa entry inh: -2.0%

How did Cc1cc(C(C)(C)C)oc1C(=O)N(CC(=O)NC1CCCC1)c1cccc(C(F)(F)F)c1 do in these assays?
MARV entry inh: 23.1µM*; Vaccinia Venus: inconclusive; Lassa entry inh: inconclusive; Vaccinia mCherry: inconclusive

Results for Cc1ccc(NS(=O)(=O)c2cc(C(=O)Nc3cccc([N+](=O)[O-])c3)ccc2C)cc1 ?
MARV entry inh: inconclusive; Vaccinia Venus: inconclusive; Lassa entry inh: 18.4µM*; Vaccinia mCherry: inconclusive

Results for O/N=C(/C[n+]1cccc(Br)c1)c1ccc2ccccc2c1 ?
Vaccinia Venus: -17.0%; Vaccinia mCherry: 24.6%

What do the screens show for `Cc1cc(C)c(C#N)c(SCc2nc3ccccc3c(=O)[nH]2)n1`?
MARV entry inh: 1.12µM*; Vaccinia Venus: -18.8%; Lassa entry inh: 3.16µM*; Vaccinia mCherry: -19.4%

Results for COc1ccc(/C=C/c2noc(-c3ccccc3O)n2)cc1 ?
MARV entry inh: inconclusive; Vaccinia Venus: 1.6%; Lassa entry inh: 11.2µM*; Vaccinia mCherry: -5.3%

How did O=C(NCC1COc2ccccc2O1)c1ccc(F)c(S(=O)(=O)N2CCOCC2)c1 (stereo not given) do in these assays?
MARV entry inh: -6.8%; Vaccinia Venus: -13.4%; Lassa entry inh: 4.7%; Vaccinia mCherry: -21.0%

What do the screens show for `Cc1nn(Cc2ccc(Cl)cc2)c(C)c1NC(=O)CCCn1nc(C)c([N+](=O)[O-])c1C`?
MARV entry inh: 12.6µM*; Vaccinia Venus: -25.2%; Lassa entry inh: inconclusive; Vaccinia mCherry: -13.8%

What do the screens show for `Cc1sc2nc(CN3CCCCC3)nc(N3CCN(C(=O)c4ccco4)CC3)c2c1C`?
MARV entry inh: inconclusive; Vaccinia Venus: 10.2%; Lassa entry inh: 16.0%[46.1 µM]; Vaccinia mCherry: -7.3%

Results for Cc1cccc2nc(CSc3ccccc3N)cn12 ?
MARV entry inh: -24.1%; Vaccinia Venus: -17.6%; Lassa entry inh: inconclusive; Vaccinia mCherry: -15.4%[1.46 µM]

How did COc1ccc2sc(-c3ccc(SC)cc3)c(-c3ccc(O)cc3)c2c1 do in these assays?
Vaccinia Venus: 11.2µM*; Vaccinia mCherry: inconclusive

How did CC(=O)Nc1ccc(-c2csc(NNC(=O)c3ccc(C)cc3)n2)cc1 do in these assays?
Vaccinia Venus: -3.1%; Vaccinia mCherry: -8.0%

How did CCOC(=O)N/N=C1\C[C@@H](O)[C@@H](O)[C@@H]2[C@@H]3C(=O)N(Cc4ccccc4)C(=O)[C@@H]3CC[C@H]12 do in these assays?
MARV entry inh: 24.9%[14.2 µM]

Results for COC(=O)C1=C(C(=O)OC)[C@@H]2N(C)c3ccccc3[C@@]23CCC(=O)N(CCCOC(C)C)C3=N1 ?
MARV entry inh: -9.7%[14.2 µM]

How did COc1ccc(/C=C2\SC(=S)N(CCCC(=O)NNC(=O)c3ccccc3O)C2=O)cc1 do in these assays?
MARV entry inh: inconclusive; Vaccinia Venus: -18.7%; Lassa entry inh: 2.24µM*; Vaccinia mCherry: 0.0%

What do the screens show for `O=C1Cc2c([nH]c3ccc([N+](=O)[O-])cc23)-c2ccccc2N1`?
MARV entry inh: -14.8%; Vaccinia Venus: inconclusive; Lassa entry inh: -7.4%[46.1 µM]; Vaccinia mCherry: 1.26µM*

How did CSc1nc(N)nc(SCC(=O)C23CC4CC(CC(C4)C2)C3)c1C#N do in these assays?
MARV entry inh: 20.6µM*; Lassa entry inh: -5.8%

How did CCn1c(-c2cccc(OC)c2)nc2cc(NC(C)=O)cc(C(=O)N3CCCC(C(C)=O)C3)c21 (stereo not given) do in these assays?
Vaccinia Venus: -9.3%; Vaccinia mCherry: -15.9%

Results for COc1ccccc1C(=O)Nc1ccc2c(c1)OCCO2 ?
MARV entry inh: inconclusive; Vaccinia Venus: -17.4%; Lassa entry inh: inconclusive

How did COc1cccc(-c2cc(=O)c3cc(NC(=O)c4ccc(N(C)C)cc4)ccc3[nH]2)c1 do in these assays?
MARV entry inh: inconclusive; Vaccinia Venus: inconclusive; Lassa entry inh: 0.92µM*; Vaccinia mCherry: -3.5%

Results for Cc1ccccc1Oc1nc2c(C)cccn2c(=O)c1/C=C(\C#N)C(=O)NC1CCS(=O)(=O)C1 (stereo not given) ?
MARV entry inh: inconclusive; Vaccinia Venus: -8.8%; Lassa entry inh: 12.6µM*; Vaccinia mCherry: inactive

Results for Cc1ccc(C)c(S(=O)(=O)N2CCN(CC(=O)NC(=O)NCc3ccccc3)CC2)c1 ?
MARV entry inh: inconclusive; Lassa entry inh: 25.9µM*

What do the screens show for `COc1ccc(CC(=O)N2CCN(C(=O)Cc3ccc(OC)cc3)CC2)cc1`?
MARV entry inh: -2.1%[46.1 µM]; Vaccinia Venus: -8.0%; Lassa entry inh: -26.3%; Vaccinia mCherry: inactive

Results for COc1ccccc1C(=O)N1CCN(c2nc3cc(C)c(C)cc3cc2C#N)CC1 ?
MARV entry inh: 8.91µM*; Vaccinia Venus: -28.6%; Lassa entry inh: 10µM*; Vaccinia mCherry: -17.7%

What do the screens show for `CCOC(=O)c1sc(NC(=O)Nc2ccccc2Cl)cc1C`?
MARV entry inh: inconclusive; Vaccinia Venus: 10µM*; Lassa entry inh: 7.94µM*; Vaccinia mCherry: inconclusive

How did O=C(CCc1nc2sc3c(c2c(=O)[nH]1)CCCC3)NCCOc1ccccc1 do in these assays?
MARV entry inh: 19.7%; Vaccinia Venus: 0.7%; Lassa entry inh: inconclusive; Vaccinia mCherry: -10.2%

Results for Cc1ccc(NNC(=O)c2sccc2Cl)c(C)c1 ?
Vaccinia Venus: -15.7%; Vaccinia mCherry: inactive

What do the screens show for `CCN1C(=NCc2cccc(C(F)(F)F)c2)N[C@@H](c2cccc(C(F)(F)F)c2)C(C(=O)OC)=C1C`?
Vaccinia Venus: inconclusive; Vaccinia mCherry: -17.6%

How did O=S1(=O)CCO[C@H]2CCCC[C@@H]2N1Cc1ccc(Cl)cc1 do in these assays?
Vaccinia Venus: inconclusive; Vaccinia mCherry: 10µM*

What do the screens show for `CC(C1CC2CCC1C2)n1c(COc2ccccc2F)nnc1SCC(N)=O` (stereo not given)?
MARV entry inh: inconclusive; Vaccinia Venus: -0.8%; Lassa entry inh: -0.4%
